# The whole screen tested about 300,000 compounds, of which about 3,600 (1.2%) were called active. For the sample, actives were picked, then their nearest neighbours and some compounds at random. Values without a mark were called inactive. Cut-off read from the data, not from the text of the source: active = activation above about 30% (passing the limit was not always enough); inconclusive = no clear call, values can overlap the other calls.
# Assay: activation of beta-catenin signaling reporter – cell-based, plate reader, single point, primary screen (AID 743398);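 note: 0% = neutral control wells and 100% = positive control wells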
# Conditions: Wnt/beta-catenin reporter cell assay, activator, at 9.35 µM, hits give high values
row,Compound,activation
1,O=C(NCC(=O)N(CC1CCCO1)C(C(=O)NC1CCCCC1)c1ccccc1)c1ccco1 (stereo not given),-4.62%
2,CCOC(=O)N1CCN(C(=O)C[C@@H]2C[C@@]3(C(=O)OC)CCCCC=C3N(CCC3=CCCCC3)C2=O)CC1,-3.76%
3,Cc1ccc(NC(=O)c2ccco2)cc1,-2.54%
4,CC(=O)Nc1ccc(-c2nc3ccccc3o2)cc1,62% (active)
5,CCCCc1c(-c2ccc(Br)cc2)ncn1CCc1ccccc1OC,-12.1%
6,CN(c1ccccc1)S(=O)(=O)c1ccc(Cl)c(C(=O)NCCc2c[nH]c3ccccc23)c1,-0.321%
7,O=C(COc1ccc([N+](=O)[O-])cc1)Nc1ccc(N2CCCC2)cc1,-2.41%
8,CSCCC(NC(=O)COc1ccccc1)C(=O)N1CCN(c2cccc(C(F)(F)F)c2)CC1 (stereo not given),-3.61%
9,COC(=O)C1=C(C)N(Cc2ccc(C(F)(F)F)cc2)C(=NCc2ccccc2)NC1c1ccccc1C(F)(F)F (stereo not given),-11.5%
10,O=C(CNC(=O)c1ccccc1F)c1ccc(Br)cc1,39% (active)
11,COc1cccc(/C=N/Nc2ccc(Cl)nn2)c1,10.5%
12,COc1ccc(-c2cn3cccnc3n2)cc1,26.2%
13,O=C(NCCCn1ccnc1)c1ccccc1F,-0.169%
14,Brc1ccc(C2CC(c3ccccc3)=Nc3ccccc3N2)cc1 (stereo not given),63.6% (active)
15,CCOC(=O)[C@]12CCC=C1N(Cc1cccc3ccccc13)C(=O)[C@H](CC(=O)NCc1cccc(C(F)(F)F)c1)C2,-1.93%
16,COc1cccc(OCC(=O)Nc2ccccc2C(N)=O)c1,39.1% (active)
17,CNS(=O)(=O)c1ccc(NC(=O)Nc2ccc3c(c2)OCO3)cc1,26.8%
18,O=c1[nH]c(-c2ccccc2)cn1C1CCN(Cc2ccc(-c3nc4ccc(F)cc4nc3-c3ccccc3)cc2)CC1,0.441%
19,O=C(Nc1nnc(-c2ccccc2F)s1)c1ccccc1F,32.6% (active)
20,O=C(C(=O)N1CCC(CNS(=O)(=O)Cc2ccccc2)CC1)c1cc2ccccc2o1,-4.41%
21,Cc1nc(NC(=O)c2ccc3c(c2)OCCO3)ccc1Br,48.4% (active)
22,Cc1ccc(C(O)c2ncc(-c3ccccc3F)[nH]2)cc1F (stereo not given),-2%
23,O=C(COC(=O)c1ccc(O)cc1O)c1ccc2c(c1)OCCO2,53.6% (active)

row,Compound,activation
1,Cc1ccc(Sc2cc(C(=O)c3ccccc3C(=O)O)ccc2[N+](=O)[O-])cc1,0.926%
2,COC(=O)[C@@]12C[C@@H](CC(=O)NCCCCc3ccccc3)C(=O)N(Cc3ccccc3)C1=CCC(C)(C)C2,-3.6%
3,O=C(NC1CCCCC1)C(c1cc2ccccc2o1)n1c(=O)c(-c2ccco2)nc2ccccc21 (stereo not given),2.44%
4,Nc1ncnc2c1ncn2C1OC(CO)CC1O (stereo not given),0.661%
5,COc1ccc(F)cc1S(=O)(=O)N1CCCCC1,-0.652%
6,O=C(CC(CC(=O)c1ccccc1)c1ccco1)c1ccccc1,0.593%
7,Cc1cc(OCc2cc(C(=O)NCc3cc(C(C)C)no3)no2)cc(C)c1Cl,40.5% (active)
8,COCC1CCCCN1C(=O)c1cc(COc2ccc(C)c(C)c2)on1 (stereo not given),28.7%
9,O=C(COC(=O)c1ccc(O)cc1O)NC(=O)c1ccccc1,-3.61%
10,COC(=O)C(C(=O)OC)c1ccccc1NS(=O)(=O)c1cccc2ccccc12,-4.59%
11,COCCCNC(=O)c1ccc(-c2c(C)noc2C)c2ccoc12,3.17%
12,c1cnc(N2CCN(c3ccc4ccccc4n3)CC2)nc1,36.8% (active)
13,COc1ccc(CCNC(=O)CSc2nc(-c3ccc(OC)c(OC)c3)ccc2C#N)cc1,-3.46%
14,CCC(C)(C)NC(=O)C(c1cccn1C)N(Cc1ccc(C)cc1)C(=O)Cn1nnc2ccccc21 (stereo not given),0.194%
15,Cc1ccc(CSc2nnc(-c3cnccn3)n2C)cc1,2.04%
16,Cc1cc(CO)nn1-c1ccc([N+](=O)[O-])cc1,3.25%
17,Fc1ccccc1-c1cc2cc3c(cc2cn1)OCO3,40.7% (active)
18,C[C@H]1[C@H](c2ccccc2)Oc2cc(Br)ccc2S(=O)(=O)N1Cc1cccc(F)c1,-3.84%
19,Cn1c(S(=O)(=O)O)nc2ccccc21,-1.9%
20,CCOC(=O)[C@]12CCCC=C1N(Cc1cccc3ccccc13)C(=O)[C@H](CC(=O)NCC13CC4CC(CC(C4)C1)C3)C2,-3.35%
21,COc1ccccc1N1CCN(C(=O)Cn2nnc(-c3cccs3)n2)CC1,-9.59%
22,Cc1cccc(CNC(=O)c2sc(=O)n(Cc3ccccc3C)c2C)c1,-2.16%
23,O=C(CCc1ccc(O)cc1)NN=Cc1cc(Br)ccc1O,-2.84%

row,Compound,activation
1,COc1ccc(C2=NN(C(=O)c3cccnc3)C(c3ccccc3)C2)cc1 (stereo not given),1.72%
2,COc1ccccc1N(C(=O)Cn1nnc2ccccc21)C(C(=O)NCc1ccco1)c1ccc(C)o1 (stereo not given),-2.2%
3,CC(=O)C1=C(C)N(Cc2ccccc2)C(=S)NC1c1cccc(Br)c1 (stereo not given),-4.75%
4,c1cc(-c2ccc3[nH]ccc3c2)n2ccnc2c1,3.12%
5,C=CCNC(=O)c1ccc2c3n(nc2c1)-c1ccc(C)cc1CO3,38.9% (active)
6,c1ccc2sc(NN=C3CCCC3)nc2c1,52.4% (active)
7,CN(Cc1ccccc1)S(=O)(=O)c1nnc(NC(=O)c2ccccc2F)s1,-0.354%
8,CCc1ccccc1NC(=O)CSc1nnc(-c2ccncc2)o1,0.131%
9,O=C(NN=Cc1ccco1)C(=O)Nc1ccc(Cl)c([N+](=O)[O-])c1,-3.58%
10,Cn1ccc(NC(=O)Nc2ccc(Cl)cc2)n1,20.1%
11,CC1(C)OC(=O)C2=C(CC(CCc3ccccc3)OC2c2ccc(Cl)cc2)O1 (stereo not given),-2.32%
12,CCCCCCN1C[C@H](O)[C@@H](n2cc(C3CC3)nn2)C[C@@H]1c1ccc(Cl)cc1,0.514%
13,C=CCSc1nc2ccccc2[nH]1,0.251%
14,COc1ccc(C2C(C#N)=C(N)N(c3ncn[nH]3)C3=C2C(=O)CCC3)cc1 (stereo not given),43.2% (active)
15,CC(C)Nc1ccc(-n2nc3ccccc3[n+]2[O-])cc1,40.2% (active)
16,CCN(CC)C(=O)C1=C(C)N(Cc2ccc(F)cc2)C(=O)C(CC(=O)NCc2cccc3ccccc23)C1 (stereo not given),-3.01%
17,CCOC(=O)C1=CC[C@@H](c2ccncc2)N(S(=O)(=O)c2ccc(C)cc2)C1,-0.651%
18,COc1cc(N=Cc2c(O)c3ccccc3oc2=O)c(OC)cc1Cl,-0.517%
19,C=CCN=C1NC(c2cccc(C(F)(F)F)c2)C(C(=O)OC)=C(C)N1C (stereo not given),1.05%
20,N#CCCN(C(=S)Nc1ccc(Cl)c(Cl)c1)C1CCCCC1,-1.58%
21,CCCNC(=O)C1(C)CCCN(Cc2cccc(C(F)(F)F)c2)C1 (stereo not given),-4.42%
22,COc1ccc(C2=Nc3ccccc3NC(=O)C2N(C(=O)c2cc3ccccc3[nH]2)c2ccccc2)cc1 (stereo not given),23.9%
23,Cc1cc(C)n2c(Nc3c(C)cccc3C)c(CCc3ccccc3)nc2n1,-1.15%

row,Compound,activation
1,O=C1CC(c2ccccc2)=NN1c1ccc([N+](=O)[O-])cc1,5.66%
2,CCOC(=O)c1c(NC(=S)SC)sc(C(=O)N2CCc3ccccc3C2)c1C,-0.956%
3,O=C(Cn1c(=S)nc2ccccn21)N1CCc2ccccc2C1,17.7%
4,CCN1CCN(C(c2cccnc2)c2cc(Cl)c3cccnc3c2O)CC1 (stereo not given),61.4% (active)
5,Cc1ccc(S(=O)(=O)N(CCc2ccccc2)c2ccc3c(c2)C2CC3CCN2C(=O)OCc2ccccc2)cc1 (stereo not given),-4.45%
6,Nc1ccn([C@@H]2O[C@H](C(=O)N[C@H]3CCCCNC3=O)[C@@H](O)[C@H]2O)c(=O)n1,-3.4%
7,COC(=O)c1sccc1NC(=O)c1ccc(Cl)cc1,-0.421%
8,Cc1ccccc1S(=O)(=O)N1[C@@H](c2cccc(Cl)c2)C(C(=O)OC(C)(C)C)=CC[C@H]1c1ccc(Cl)cc1,-9.66%
9,Brc1ccc2nc(N3CCCC3)sc2c1,43.7% (active)
10,COc1ccccc1-c1cc2nc(NCc3cccc(Cl)c3)ccn2n1,-1.89%
11,CCOc1ccc2nc(N3CCCN(C(=O)Nc4ccccc4C)CC3)c(C#N)cc2c1,-1.99%
12,COc1ccc2oc(-c3cccc(NC(=O)CSc4ccc(Cl)cc4)c3)nc2c1,22.7%
13,COc1cc(OC)cc(-c2cc3ccc(F)cc3cn2)c1,42.1% (active)
14,Cc1cc(C)n2c(NCc3ccccc3)c(CC(C)C)nc2n1,-0.325%
15,O=C(NN=Cc1ccc(N2CCOCC2)cc1)c1cc2ccccc2cc1O,-3.76%
16,COc1ccc(-c2ccc(CN3C(C(C)C)C(=O)N(Cc4cn(CC5CCCCC5)nn4)CCS3(=O)=O)cc2)cn1 (stereo not given),-0.388%
17,COC(=O)[C@]12CCCCC=C1N(Cc1cccc3ccccc13)C(=O)[C@H](CC(=O)N1CCOCC1)C2,2.09%
18,Cc1ccc(NC(=O)Nc2ccc3oc(C)nc3c2)cc1,53.7% (active)
19,Cc1cccc(-c2noc(-c3ccc(F)cc3)n2)c1,51% (active)
20,Cc1cc(C(=O)COc2ccccc2Cl)c(C)n1C1CC1,-1.86%
21,COCCNC(=O)C(c1ccc(C)o1)N(Cc1ccccc1)C(=O)Cn1nnc2ccccc21 (stereo not given),40.8% (active)

# — PubChem BioAssay AID743398 (Broad Institute, 2014)
